# This is one part of a sample in which hits are shown more often than they occur.
# Tg IFNy HTS – blocks Toxoplasma gondii growth in the presence of IFN-gamma; activity change, negative = inhibition, % (test concentration not listed); 3.8% of 69,000 active; Toxoplasma gondii growth in IFN-gamma-treated host cells; hits give low values; in the data active means activity change below about -70%, passing the limit was not always enough;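 further: host cells are HeLa cells infected with Toxoplasma gondii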
# An asterisk follows results filed as active; i = inactive.
SMILES,Tg IFNy HTS
Cc1ccsc1CN(Cc1nc(-c2ccco2)no1)C1CC1,-22
CN(C1CCCNCC1)S(C)(=O)=O (configuration not stated),-16
FC(F)(F)c1cc(-c2nnc(N3CCCC3)o2)cc(C(F)(F)F)c1,40
CCOc1ccc(NC(=O)C(=O)NCCc2sc(-c3ccc(Cl)cc3)nc2C)cc1,74
Cc1occc1-c1nc(N2CC(C)OC(C)C2)ncc1-c1ccncc1 (configuration not stated),-40
CCOc1ccc(CNC(=O)Cn2ncc3c(N4CCC(C)CC4)ncnc32)cc1OCC,189
COc1ccc(S(=O)(=O)N2C[C@@H]3OCCN(Cc4cnn(C)c4)[C@H]3C2)cc1,-7
Cc1ccc(-n2sc(=O)n(Cc3ccc(F)cc3)c2=O)cc1,-4
CN(Cc1ccccn1)C(=O)c1cc(-c2cnc(-c3cccc(F)c3)nc2)cn1C,170
Cc1csc(Nc2cccc(C(=O)O)c2)n1,166
COCC(=O)N1CCC2(CC1)COc1ccccc1S(=O)(=O)N(CC1CC1)C2,47
CC(=O)O[C@H]1C(=O)[C@@]2(C)C([C@H](OC(=O)c3ccccc3)[C@]3(O)C[C@H](OC(=O)[C@H](O)[C@@H](NC(=O)c4ccccc4)c4ccccc4)C(C)=C1C3(C)C)[C@]1(OC(C)=O)CO[C@@H]1C[C@@H]2O (some centres not stated),-79*
CNC(=O)C[C@@H]1CC[C@@H]2[C@H](COC[C@@H](O)CN2Cc2ccccc2F)O1,37
Cc1cccc(CN2CCCN(S(=O)(=O)c3ccc(F)c(C)c3)CC2)n1,9
O=C(NCCc1c[nH]c2ccccc12)c1cn[nH]n1,1
COc1ccc(CNC(=O)Cn2ncc3c(N4CCCCCC4)ncnc32)cc1,6
COc1ncc(C(=O)NC(Cc2ccccc2)c2ccc3c(c2)OCCO3)cn1 (configuration not stated),67
Cc1ccc(S(=O)(=O)NCCc2csc(-c3ccc(Cl)cc3)n2)s1,-18
c1ccc(Cn2c(N3CCNCC3)nc3ccccc32)cc1,14
NCC1Cc2c(ccc3cc(-c4ccncc4)ccc23)O1 (configuration not stated),-86*
CC(=O)NCCc1csc(-c2ccc(F)cc2)n1,39
CN1C(=O)CCc2cc(NC(=O)c3ccc(Cl)nc3)ccc21,-65
C/C=C/c1ccc([C@H]2[C@H](CO)N(C(=O)CN(C)C)C23CN(C(=O)C2CCOCC2)C3)cc1,26
CCOc1ncccc1-c1cc(CC)nc(N(C)C)n1,6
CCCCN(C)CCCNC(=O)C1=C(C)C(=O)OC12CCN(Cc1ccccc1)CC2,-61
SMILES,Tg IFNy HTS
COCCC(=O)N1CCc2ncc(CN(C)C)n2CC1,42
CC1CCN(S(=O)(=O)c2ccc3c(ccc(=O)n3CC(=O)NC3CC3)c2)CC1,-5
CN(C)C(=O)c1ccc(-c2cccc(-c3nc(C(=O)NC4CCCCC4)cc4c3[C@H](CCO)N([S@@](=O)C(C)(C)C)C4)c2)cc1,-48
Cc1ccc(S(=O)(=O)NC(=O)c2ccccc2)cc1,-23
CCOc1ccc(NC(=O)CN2C(=O)CCc3cc(S(=O)(=O)N4CCC(C)CC4)ccc32)cc1,-26
O=C(CN1C(=O)c2cccc3cccc(c23)C1=O)OCCCc1ccncc1,-73*
Cc1oc2ccccc2c1CNC(=O)Nc1ccc(Br)cc1,-47
CC1=C(C(=O)N2CCOc3ccccc3C2)C(c2cccnc2)NC(=O)N1 (configuration not stated),-11
COc1ccc(S(=O)(=O)N2C[C@H](O)COC[C@@H]3O[C@@H](CC(=O)N[C@H]4CCN(Cc5ccccc5)C4)CC[C@H]32)cc1,-11
CCOC(=O)C1c2ccccc2Oc2ccccc21,23
CC(C)CN1Cc2ccccc2C2(CCN(c3ncc(F)cn3)CC2)C1,-6
COc1ccc(S(=O)(=O)Nc2ccc3c(c2)C(=O)N([C@@H](C)CO)C[C@H](C)[C@@H](CN(C)C(=O)Nc2c(C)noc2C)OCCCC[C@@H](C)O3)cc1,91
O=C(NCc1ccco1)c1c(O)c2cccnc2n(-c2cccc(F)c2)c1=O,183
Cc1ccc(S(=O)(=O)N[C@@H]2CC[C@@H](CC(=O)NCc3ccncn3)O[C@H]2CO)cc1,17
CCc1ccccc1S(=O)(=O)N1CCc2nc(-c3ccc(OC)cc3)sc2C1,-92*
Cc1ccc(NC(=O)Cn2ncc3c(N4CCN(c5ccccn5)CC4)ncnc32)cc1,99
CC(=O)c1ccc(NC(=O)c2ncn[nH]2)cc1,27
CC(=O)Nc1ccc(NC(=O)CN2C(=O)CCc3cc(S(=O)(=O)N4CCC(C)CC4)ccc32)cc1,23
C[C@@H]1CCCCO[C@@H](CN(C)C(=O)C2CCCCC2)[C@H](C)CN([C@H](C)CO)C(=O)c2cc(NS(=O)(=O)c3ccccc3)ccc2O1,21
OCc1ccc(CN(Cc2ccncc2)Cc2ccc(F)cc2)o1,-8
CCN(CC)c1ncnc2c1cnn2-c1ccccc1,i
COc1ccc(NC(=O)CSCC(=O)O)cn1,-7
Cc1ccc(Cl)cc1N(CC(=O)Nc1c(F)cccc1F)S(C)(=O)=O,-76*
CCC(CO)NC(=O)c1ccc2ccc(N(C)c3ccc(F)cc3)n2c1 (configuration not stated),4
C=CCc1c(C)nc2ccc(C(=O)OCC)cc2c1Cl,-102*
SMILES,Tg IFNy HTS
CN(C)C1CCN(C(=O)c2cnc(-c3noc4cc(-c5ccc(F)cc5)ccc34)s2)CC1,-82*
C=CCSc1ncnc2c1sc1nc(C)cc(C)c12,99
C/C(=C\c1ccco1)CN1CCC2(CC1)C(=O)N(Cc1ccccn1)C(=O)N2CC(C)C,5
O=C1C(=O)N(Cc2ccc(Cl)c(Cl)c2)c2ccccc21,20
Cn1ccnc1CN1CCc2ncnc(-c3cccc(F)c3)c2CC1,-63
COc1cccc(-c2ccc3c(c2)O[C@H](CN(C)Cc2cccnc2)[C@@H](C)CN([C@H](C)CO)S3(=O)=O)c1,-97*
CC1=CC(C)C(COC(=O)NC2CCCCC2)(COC(=O)NC2CCCCC2)C(C)C1 (configuration not stated),-101*
COCCCN1CC2(CCCCN2C(=O)c2ccn[nH]2)CC1=O (configuration not stated),5
CCC1CCCCN1CCCNC(=O)C1=C(C)C(=O)OC12CCN(S(=O)(=O)CC)CC2 (configuration not stated),3
CSc1nc(-c2ccc(Cl)cc2)nc(N)c1-c1ccccc1,207
CC(C)Cn1c(CN2CCC(NS(C)(=O)=O)CC2)nc2ccccc21,4
CC1CCN(S(=O)(=O)c2ccc3c(ccc(=O)n3CC(=O)NCCC3=CCCCC3)c2)CC1,-77*
O=C(C[C@H]1CC[C@@H]2[C@H](COC[C@H](O)CN2C(=O)c2ccc(F)cc2)O1)N1CCCCC1,3
Fc1ccc(-c2nc(N3CCN(c4ccccn4)CC3)ncc2-c2ncc[nH]2)cc1,-92*
CCCC#Cc1ccc([C@H]2[C@@H](CO)N[C@@H]2CN(C(C)=O)C2CCCC2)cc1,-36
COc1ccc(CCC(=O)N2CCC3(CC2)Nc2ccc(Cl)cc2-n2cccc23)cc1,-97*
CC1CCN(c2ncnc3c2cnn3CC(=O)Nc2ccccc2F)CC1,237
COc1ccc(C(c2ccccc2)N2CCN(C(=O)C(C)n3ccnc3)CC2)cc1 (configuration not stated),0
O=c1c(-c2cc(O)c(O)c(O)c2)coc2cc(O)c(O)c(O)c12,19
CCc1ccc(CN2Cc3nccn3CC(Cn3cncn3)C2)o1 (configuration not stated),66
CCNC(=O)Cc1ccc(-c2ccc3c(c2)OCCO3)cc1,-74*
S=C(Nc1ccccc1)SCc1c(Cl)cccc1Cl,74

# Screening data from PubChem BioAssay.
